This is an account of results in PubChem BioAssay (NCI).

Test systems include SK-MEL-2 melanoma; EKVX NSCLC; SN12C renal; UO-31 renal; TK-10 renal; ACHN renal; CAKI-1 renal; A498 renal; CCRF-CEM leukemia; MOLT-4 leukemia.
Holding throughout (assay): NCI-60 one-dose screen, 48 h (100 = growth as untreated, 0 = no growth, -100 = all killed)
Common to all, as to conditions: 10 µM unless noted

Compounds without any hit were thinned out: in the full panel of roughly 83,000, 20% have a hit.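 The endpoint reported here, percent growth, reads 100 for growth as untreated, 0 for no net growth and -100 for all cells dead.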 A number with no mark means an inactive call. Activity calls are given as the source filed them. How the source made its calls: active means growth percent below 10; inactive means the rest.

Regarding `COC(=O)/C(CCC=C(C)C)=C1\[C@@H](OC(C)=O)C[C@@]2(C)[C@H]1C[C@@H](O)[C@H]1[C@@]3(C)CC[C@H](NCCN)[C@@H](C)[C@@H]3CC[C@@]12C`, the growth was 92.6% with SK-MEL-2 melanoma; 82.2% with EKVX NSCLC; 81.2% with SN12C renal; 69.4% with UO-31 renal; 101% in the assay on TK-10 renal; 99.6% with ACHN renal. Further, the growth is 88.3% with CAKI-1 renal, 94.4% in the assay on A498 renal, 79.4% with CCRF-CEM leukemia and -13.2% (active) in the assay on MOLT-4 leukemia.

In the case of `COc1cccc(CNc2ncnc3c2ncn3C2OC(CO)C(O)C2O)c1O` (stereo not given), the growth with SK-MEL-2 melanoma is -6.73% (active); in the assay with EKVX NSCLC, 24.6%; in the assay with SN12C renal, -3.64% (active); with UO-31 renal, 7.67% (active); in the assay on TK-10 renal it was 6.39% (active); in the assay with ACHN renal, -14.3% (active). Also, the growth in the assay on CAKI-1 renal was -2.16% (active); with A498 renal it was -0.46% (active); in the assay on CCRF-CEM leukemia, -17.3% (active); in the assay on MOLT-4 leukemia, 0.14% (active).

For `CN(C)Cc1ccc(NC(=O)c2cncc(C#Cc3cnc(N)c4ncccc34)c2)cc1F`, the growth in the assay with SK-MEL-2 melanoma is 88.6%; in the assay on EKVX NSCLC, 93.4%; with SN12C renal, 86.4%; with UO-31 renal, 108%; in the assay on TK-10 renal it was 141%; in the assay on ACHN renal it was 61.1%. Also, the growth with CAKI-1 renal was 87.7%; in the assay on A498 renal, 73.9%; in the assay with CCRF-CEM leukemia, 4.73% (active); in the assay on MOLT-4 leukemia it was 76.3%.

As for `C[C@]12C=CC(=O)C=C1CCC1C2[C@@H](O)C[C@@]2(C)C1CC[C@]2(O)C(=O)COC(=O)CCC(=O)O` (stereo not given in full), the growth with SK-MEL-2 melanoma is 117%; with EKVX NSCLC, 74.2%; in the assay with SN12C renal, 74.2%; in the assay with UO-31 renal it was 92.2%; in the assay with TK-10 renal it was 116%; in the assay with ACHN renal it was 102%. For the same compound, the growth was 82.5% in the assay with CAKI-1 renal, 89.2% in the assay with A498 renal, 60.9% with CCRF-CEM leukemia and 100% in the assay on MOLT-4 leukemia.

Regarding `N#Cc1cccc(-c2c(-c3ccc4ccccc4c3)oc3ccccc3c2=O)c1`, the growth in the assay on SK-MEL-2 melanoma was 59.1%; with EKVX NSCLC, 52.7%; in the assay with SN12C renal, 68.3%; in the assay on UO-31 renal, 51.4%; in the assay with TK-10 renal, 73.1%; in the assay with ACHN renal, 55.9%. The growth was 45.5% with CAKI-1 renal, 43.4% with A498 renal, 27.6% in the assay with CCRF-CEM leukemia and 31% with MOLT-4 leukemia.

On to `Cn1ccc2c3c(ccc21)CC3=O`, for which the growth in the assay on SK-MEL-2 melanoma was 126%; with EKVX NSCLC, 103%; with SN12C renal, 106%; in the assay with UO-31 renal it was 107%; in the assay with TK-10 renal, 124%; in the assay on ACHN renal it was 111%. The growth with CAKI-1 renal was 92.3%; in the assay with A498 renal it was 92.6%; with CCRF-CEM leukemia, 111%; in the assay with MOLT-4 leukemia it was 88.9%.

Take `NC(=O)c1c(NC(=O)c2ccccc2)sc2c1CCC(=O)C2`: the growth with SK-MEL-2 melanoma is 12.7%; with EKVX NSCLC, 19.2%; in the assay on SN12C renal, 12.2%; with UO-31 renal, 0.418% (active); in the assay with TK-10 renal it was 54.9%; in the assay on ACHN renal, 7.58% (active). The growth in the assay on CAKI-1 renal was -8.25% (active); in the assay on A498 renal, 92.3%; in the assay on CCRF-CEM leukemia, 5.12% (active); with MOLT-4 leukemia, 5.67% (active).

On to `O=[N+]([O-])c1ccc(-c2nc(N3CCOCC3)c3c4c(sc3n2)CCCC4)cc1`, for which the growth in the assay with SK-MEL-2 melanoma is 95.6%; in the assay with EKVX NSCLC, 93.8%; with SN12C renal it was 106%; in the assay on UO-31 renal, 67.2%; in the assay on TK-10 renal, 105%; in the assay on ACHN renal, 96.2%. The growth with CAKI-1 renal was 76.5%; with A498 renal, 109%; in the assay with CCRF-CEM leukemia, 101%; in the assay on MOLT-4 leukemia it was 86.4%.

As to `COC(=O)c1cc(-c2ccccc2)[nH]c1N/N=C/c1c(Cl)cccc1Cl`, the growth is -4.44% (active) in the assay on SK-MEL-2 melanoma; -1.92% (active) in the assay with EKVX NSCLC; 35.2% with SN12C renal; 42.3% in the assay on UO-31 renal; 26.4% in the assay with TK-10 renal; 44% in the assay with ACHN renal. Also, the growth in the assay on CAKI-1 renal is 5.94% (active); in the assay with A498 renal it was -45.8% (active); in the assay with CCRF-CEM leukemia, -8.44% (active); with MOLT-4 leukemia, -9.43% (active).

Turning to `CCC(=C(c1ccc(OCCN2CCCC2)cc1)c1ccc(OCCN2CCCC2)cc1)c1ccc(Cl)cc1`, the growth with SK-MEL-2 melanoma is -28.2% (active); in the assay on EKVX NSCLC, 92.7%; with SN12C renal, -62.9% (active); with UO-31 renal it was -73.4% (active); with TK-10 renal it was -12.5% (active); in the assay with ACHN renal, -84.6% (active). The growth with CAKI-1 renal is -58.7% (active); in the assay on A498 renal, 46.8%; with CCRF-CEM leukemia, -38.7% (active); in the assay with MOLT-4 leukemia, -27.2% (active).

Turning to `COc1ccccc1Nc1nc2c(s1)C1=CC[C@H]3[C@@H]4CC[C@H]([C@H](C)CCCC(C)C)[C@@]4(C)CC[C@@H]3[C@@]1(C)CC2`, the growth in the assay with SK-MEL-2 melanoma was 115%; in the assay with EKVX NSCLC it was 105%; in the assay with SN12C renal, 99.6%; in the assay with UO-31 renal it was 73.5%; in the assay on TK-10 renal it was 117%; in the assay with ACHN renal it was 104%. The growth in the assay on CAKI-1 renal is 90.5%; in the assay on A498 renal it was 132%; in the assay on CCRF-CEM leukemia, 109%; in the assay with MOLT-4 leukemia, 104%.

With `C#Cc1cccc(Nc2ncnc3ccc(-c4cncc(NS(C)(=O)=O)c4)cc23)c1`, the growth was -39.7% (active) in the assay on SK-MEL-2 melanoma; 4.65% (active) in the assay with EKVX NSCLC; 24.2% in the assay on SN12C renal; 38.4% in the assay with UO-31 renal; -3.64% (active) with TK-10 renal; 33.2% with ACHN renal. The growth in the assay on CAKI-1 renal was 54.9%; in the assay with A498 renal, -10.7% (active); in the assay on CCRF-CEM leukemia, 14%; in the assay on MOLT-4 leukemia, -28.3% (active).
